# In PubChem BioAssay (NCATS):
# Records with an inconclusive call do not appear. The source made the active and inactive calls. Unless noted, the call rests on the fitted dose curve; in most records, active means well fitted curve in the direction sought with a large enough effect; inconclusive means small, poorly fitted or top-dose-only effect, or another doubt; inactive means no such curve, though single readings can be large; an effect the other way counts as inactive or inconclusive.
# Experiments:
# [1] = target: Lysosomal acid glucosylceramidase (Homo sapiens) (UniProt P04062); assay: Glucocerebrosidase-p2 (AID 348; in the data active means potency below about 10 µM; further: potency means the concentration at half of the fitted maximal effect); settings: purified GBA, blue fluorogenic substrate, 40 min
# Summary of the method: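 Compounds titrated from 0.6 nM upwards against 0.2 nM enzyme in pH 5.9 citric acid/KH2PO4, taurocholate, tween-20; blue fluorogenic substrate 80 uM, 40 min room temperature, stopped and read Ex 365/Em 440 for AC50.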
# [2] = target: Cytochrome P450 1A2 (Homo sapiens) (UniProt P05177); assay: p450-cyp1a2 (AID 410; calls by dose curve; further: potency means the concentration at half of the fitted maximal effect); settings: recombinant CYP1A2, luciferin-ME demethylation, luminescence; series mostly up to 57 µM
# Summary of the method: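 Inhibition was calculated relative to 57 uM furafylline (full inhibition). The reaction used human CYP1A2 at 20nM with Luciferin-ME at its Km, 100uM, driven by an NADPH-regenerating system for 60 min at room temperature.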
# [3] = NFAT Signaling Pathway (AID 444; active means well fitted curve in either direction with a large enough effect, not every such curve was filed as active;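 further: carbachol stimulus at about its EC50 of 1 µM final; on the % scale 0 is the no-effect control and ±100 the full control effect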); settings: Jurkat NFAT-bla M1, carbachol, beta-lactamase ratio, 5 h; at 7.69 µM (top of the series) unless noted
# Summary of the method: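 Read-out: CCF4 FRET ratio (460 nm/530 nm) after 1 h RT dye loading, used for %activity and AC50 from titration series. Cells: Jurkat NFAT-β-lactamase/M1 line, treated with compound plus 1 uM carbachol for 5 h, 37 °C.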
# [4] = Stat Signaling Pathway (AID 446; active means well fitted curve in either direction with a large enough effect, not every such curve was filed as active;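 further: ME-180 cervical cancer cells given 40 pM IL-6 alongside compound; SIE-controlled beta-lactamase reporter measured as 460/530 nm FRET emission ratio; on the % scale 0 is the no-effect control and ±100 the full control effect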); settings: ME-180 SIE beta-lactamase reporter, IL-6 stimulated, 5 h; at 7.69 µM (top of the series) unless noted
# Summary of the method: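 IL-6/STAT signaling read in ME-180 cells via an SIE beta-lactamase reporter. Stimulus was 40 pM IL-6 (its AC50) for 5 hrs, so both activation and inhibition register.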
# [5] = target: Glucocorticoid receptor (Homo sapiens) (UniProt P04150); assay: GR-GFP Redistribution (AID 450;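 active means compounds whose dose series gives a full or clear partial fitted curve of increased nuclear translocation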; further: potency means the concentration at half of the fitted maximal effect); settings: U2OS GR-GFP nuclear translocation, laser cytometry, 2 h
# [6] = target: Glucocorticoid receptor (Homo sapiens) (UniProt P04150); assay: GR-EFC Redistribution (AID 451; calls by dose curve; further: potency means the concentration at half of the fitted maximal effect); settings: CHO-K1 GR-EFC translocation, beta-gal luminescence, 2 h
# Summary of the method: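 Translocation of GR-ED fusion to nuclear EA restores b-gal, read by luminescence after 1 h room-temperature detection. Engineered CHO-K1 biosensor cells, 1,000/well, exposed 2 h at 37 C to titrations up to 46 uM final.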
# [7] = target: Mitogen-activated protein kinase 10 (Mus musculus) (UniProt Q61831); assay: JNK3 AlphaScreen Assay (AID 530; active means well fitted curve in either direction with a large enough effect, not every such curve was filed as active;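 further: kinase came from lysate of stimulated human HepG2 cells; signal reports phosphorylation of biotinylated GST-cJun 1-79 at Ser73 with 10 µM ATP; on the % scale 0 is the no-effect control and ±100 the full control effect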); settings: JNK3 lysate, c-Jun phosphorylation; series mostly up to 57.1 µM
# Summary of the method: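 Room-temperature AlphaScreen kinase assay; pre-activated HepG2 lysate as JNK3 source, biotin-GST-cJun(1-79) substrate, 10 uM ATP, compound 15 min preincubation.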
# [8] = target: 3',5'-cyclic-AMP phosphodiesterase 4B (Homo sapiens) (UniProt Q07343); assay: qHTS Assay for Inhibitors of PDE-IV (AID 607; active means well fitted activation curve with a large enough effect in the main read-out, with a control signal flat, not every such curve was filed as active; further: % of control where 0% means no effect); settings: HEK293 ACTOne CNG channel cells, membrane potential fluorescence; series mostly up to 22.9 µM
# Summary of the method: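 Live HEK293 cells with a modified cyclic nucleotide-gated (CNG) channel report intracellular cAMP via membrane-potential dye fluorescence (ex 535/em 590 nm). Endogenous PDE-IV was targeted. Compounds were tested at up to 22.9 uM final; RO 20-1724 100 uM served as control.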
# [9] = target: Cytochrome P450 3A4 (Homo sapiens) (UniProt P08684); assay: qHTS Assay for Activators of Cytochrome P450 3A4 (AID 885); settings: recombinant CYP3A4, Luciferin-PPXE luminescence, 60 min; series mostly up to 57.1 µM; further: nearly all actives have a fitted effect of over 65% in size; further: potency means the concentration at half of the fitted maximal effect
# Summary of the method: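 Quantitative HTS format: compounds preincubated with 20nM human CYP3A4 and Luciferin-PPXE substrate at KM, reaction started by NADPH regeneration, stopped after 60 min, luciferase luminescence read 20 min later.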
# [10] = qHTS Assay for Lipid Storage Modulators (AID 1519; calls by dose curve); settings: Drosophila S3 cells, BODIPY lipid droplet/cell ratio, laser cytometry, cells loaded with oleic acid; for activity change, negative = inhibition: at 57.5 µM (top of the series)
# Summary of the method: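 Cells seeded at 5,000 per well were treated with compounds over a concentration series and loaded with oleic acid (400 uM, as added). Lipid droplet fluorescence (488 nm excitation, 500-530 nm channel) was read by laser-scanning cytometry and normalized to 20 uM Triacsin C.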
# [11] = target: Dual specificity protein kinase CLK4 (Homo sapiens) (UniProt Q9HAZ1); assay: qHTS Assay for Inhibitors of CDC-like Kinase 4 (Kinase-Glo Assay) (AID 1770); settings: recombinant Clk4, Kinase-Glo ATP depletion luminescence; series mostly up to 66.7 µM; further: nearly all actives have a fitted effect of over 65% in size; further: potency means the concentration at half of the fitted maximal effect
# Summary of the method: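 Recombinant human Clk4 (25 nM) phosphorylated RS repeat peptide (100 uM) with 1 uM ATP in Tris pH 7.5/MgCl2/EGTA/DTT/Triton buffer for 4.5 h at room temperature. Residual ATP was quantified by Kinase-Glo luciferase luminescence.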
# [12] = target: Dual specificity protein kinase CLK4 (Homo sapiens) (UniProt Q9HAZ1); assay: qHTS Assay for Inhibitors of CDC-like Kinase 4 (ADP-Glo Assay) (AID 1771); settings: recombinant CLK4, ADP-Glo luminescence; series mostly up to 80 µM; further: nearly all actives have a fitted effect of over 70% in size; further: potency means the concentration at half of the fitted maximal effect
# Summary of the method: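 Kinase reaction: Clk4 at 25 nM, RS repeat peptide substrate at 100 uM, ATP at 1 uM, 1 hr, room temperature. Product ADP detected as luciferase signal via ADP-Glo.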
# [13] = target: Dual specificity protein kinase CLK4 (Homo sapiens) (UniProt Q9HAZ1); assay: qHTS Assay for Inhibitors of CDC-like Kinase 4 (ADP-FP Assay) (AID 1795); settings: Transcreener ADP fluorescence polarization; series mostly up to 50 µM; further: nearly all actives have a fitted effect of over 60% in size; further: potency means the concentration at half of the fitted maximal effect
# Summary of the method: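 Recombinant human Clk4 (6.25 nM) phosphorylated RS repeat peptide (100 uM) with 1 uM ATP in Tris pH 7.5/MgCl2/EGTA/DTT/Triton buffer for one hour. ADP was quantified by Transcreener competitive fluorescence polarization against an ADP calibration curve.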
# [14] = target: Ubiquitin carboxyl-terminal hydrolase 1 (Homo sapiens) (UniProt O94782); assay: Inhibitors of USP1/UAF1: Pilot qHTS (AID 504865); settings: purified USP1/UAF1, Ub-rhodamine cleavage fluorescence; series mostly up to 54.9 µM;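 further: rhodamine fluorescence freed from ubiquitin-rhodamine substrate followed over time; top concentration of the series differs between compounds; on the % scale 0 is the no-effect control and ±100 the full control effect; nearly all actives have a fitted effect of over 35% in size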
# Summary of the method: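 USP1/UAF1 complex (1nM) preincubated with compound 15 min at room temperature, then Ub-Rho substrate (150nM final) added. Fluorescence read kinetically at 480/540 nm, 6 reads every 60 seconds. Buffer: 50mM HEPES pH 7.8, 0.5mM EDTA, 0.1 mg/ml BSA, 1mM TCEP, 0.01% Tween-20.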
# [15] = AP1 Signaling Pathway (AID 357; active means well fitted curve in either direction with a large enough effect, not every such curve was filed as active;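 further: ME-180 reporter cells stimulated with EGF at its EC50 level; on the % scale 0 is the no-effect control and ±100 the full control effect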); settings: ME-180 (cervical carcinoma) AP-1-bla reporter, EGF-induced, beta-lactamase ratio, 5 h; at 7.69 µM (top of the series) unless noted
# Summary of the method: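 AP-1-bla ME-180 cells, Opti-MEM + 0.5% dialyzed FBS, plated overnight 37 °C. Cpd titration + EC50 EGF, 5 h 37 °C. CCF4 2.5 h RT; ex 405, em 460/530 ratio → %activity, AC50.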
# [16] = target: Cytochrome P450 3A4 (Homo sapiens) (UniProt P08684); assay: qHTS Assay for Inhibitors and Substrates of Cytochrome P450 3A4 (AID 884); settings: recombinant CYP3A4, Luciferin-PPXE luminescence; series mostly up to 57.1 µM; further: on the % scale 0 is the no-effect control and ±100 the full control effect; nearly all actives have a fitted effect of over 50% in size
# Summary of the method: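 20 nM human CYP3A4 with 25 uM Luciferin-PPXE (at KM) in 200 mM KPO4, preincubated 10 min with compound; NADPH regeneration started a 60 min RT reaction. Luciferin detected by luminescence, normalized to 57 uM ketoconazole as full inhibition.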
# [17] = measured here: cell count channel max response
# [18] = measured here: lipid channel max response
# Sequence of Lysosomal acid glucosylceramidase (Homo sapiens) (P04062 whole entry, looked up): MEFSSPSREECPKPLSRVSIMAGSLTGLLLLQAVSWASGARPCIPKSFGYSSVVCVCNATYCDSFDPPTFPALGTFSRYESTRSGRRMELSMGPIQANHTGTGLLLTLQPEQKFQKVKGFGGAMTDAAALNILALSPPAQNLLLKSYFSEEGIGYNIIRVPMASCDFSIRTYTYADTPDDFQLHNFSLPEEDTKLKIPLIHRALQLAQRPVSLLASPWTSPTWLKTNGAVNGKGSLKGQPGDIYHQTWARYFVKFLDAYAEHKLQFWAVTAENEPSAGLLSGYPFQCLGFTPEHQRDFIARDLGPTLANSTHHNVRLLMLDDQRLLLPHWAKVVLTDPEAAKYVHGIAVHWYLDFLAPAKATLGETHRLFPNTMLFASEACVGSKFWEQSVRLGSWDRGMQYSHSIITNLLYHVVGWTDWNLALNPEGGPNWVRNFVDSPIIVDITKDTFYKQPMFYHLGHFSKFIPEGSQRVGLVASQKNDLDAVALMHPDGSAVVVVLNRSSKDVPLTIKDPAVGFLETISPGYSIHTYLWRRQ
# Sequence of Dual specificity protein kinase CLK4 (Homo sapiens) (Q9HAZ1 whole entry, looked up): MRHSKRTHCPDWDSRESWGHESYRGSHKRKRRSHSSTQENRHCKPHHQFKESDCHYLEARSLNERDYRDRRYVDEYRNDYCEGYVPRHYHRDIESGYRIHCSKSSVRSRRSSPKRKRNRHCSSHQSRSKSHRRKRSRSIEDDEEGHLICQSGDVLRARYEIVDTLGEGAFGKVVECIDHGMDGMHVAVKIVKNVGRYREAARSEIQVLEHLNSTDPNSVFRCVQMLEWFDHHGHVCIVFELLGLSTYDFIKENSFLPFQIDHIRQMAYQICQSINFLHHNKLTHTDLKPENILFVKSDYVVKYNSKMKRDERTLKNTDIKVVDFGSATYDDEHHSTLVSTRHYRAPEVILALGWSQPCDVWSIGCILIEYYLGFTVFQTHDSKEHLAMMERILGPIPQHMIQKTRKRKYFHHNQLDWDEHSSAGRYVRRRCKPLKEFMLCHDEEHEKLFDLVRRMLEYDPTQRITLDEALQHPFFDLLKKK
# Sequence of Cytochrome P450 3A4 (Homo sapiens) (P08684 whole entry, looked up): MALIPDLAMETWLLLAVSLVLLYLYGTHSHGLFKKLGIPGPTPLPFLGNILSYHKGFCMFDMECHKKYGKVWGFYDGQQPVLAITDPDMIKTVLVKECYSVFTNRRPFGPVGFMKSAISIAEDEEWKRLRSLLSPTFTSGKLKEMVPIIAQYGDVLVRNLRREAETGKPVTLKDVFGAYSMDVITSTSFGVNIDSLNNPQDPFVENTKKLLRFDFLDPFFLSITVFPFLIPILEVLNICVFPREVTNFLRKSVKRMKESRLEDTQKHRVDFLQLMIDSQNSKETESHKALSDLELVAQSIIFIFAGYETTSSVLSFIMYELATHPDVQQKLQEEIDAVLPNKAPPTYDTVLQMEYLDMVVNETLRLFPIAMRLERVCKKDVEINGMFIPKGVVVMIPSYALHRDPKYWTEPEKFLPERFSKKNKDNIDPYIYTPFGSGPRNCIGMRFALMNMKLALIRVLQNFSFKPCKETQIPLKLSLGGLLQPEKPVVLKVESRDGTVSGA
# Sequence of Cytochrome P450 1A2 (Homo sapiens) (P05177 whole entry, looked up): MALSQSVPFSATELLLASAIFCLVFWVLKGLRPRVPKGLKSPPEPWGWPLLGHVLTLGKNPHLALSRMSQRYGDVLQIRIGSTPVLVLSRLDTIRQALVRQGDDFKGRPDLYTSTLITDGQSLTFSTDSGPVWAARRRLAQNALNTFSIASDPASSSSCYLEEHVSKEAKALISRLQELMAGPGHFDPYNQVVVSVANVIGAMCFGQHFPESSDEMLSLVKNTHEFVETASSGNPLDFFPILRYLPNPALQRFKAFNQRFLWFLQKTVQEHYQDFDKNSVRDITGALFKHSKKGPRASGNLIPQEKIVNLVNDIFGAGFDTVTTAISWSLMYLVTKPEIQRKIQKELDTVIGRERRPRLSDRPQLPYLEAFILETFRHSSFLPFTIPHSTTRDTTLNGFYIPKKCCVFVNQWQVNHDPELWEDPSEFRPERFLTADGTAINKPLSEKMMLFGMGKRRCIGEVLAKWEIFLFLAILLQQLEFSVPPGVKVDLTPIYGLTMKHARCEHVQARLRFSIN
# Sequence of Glucocorticoid receptor (Homo sapiens) (P04150 whole entry, looked up, the tested form may be a part): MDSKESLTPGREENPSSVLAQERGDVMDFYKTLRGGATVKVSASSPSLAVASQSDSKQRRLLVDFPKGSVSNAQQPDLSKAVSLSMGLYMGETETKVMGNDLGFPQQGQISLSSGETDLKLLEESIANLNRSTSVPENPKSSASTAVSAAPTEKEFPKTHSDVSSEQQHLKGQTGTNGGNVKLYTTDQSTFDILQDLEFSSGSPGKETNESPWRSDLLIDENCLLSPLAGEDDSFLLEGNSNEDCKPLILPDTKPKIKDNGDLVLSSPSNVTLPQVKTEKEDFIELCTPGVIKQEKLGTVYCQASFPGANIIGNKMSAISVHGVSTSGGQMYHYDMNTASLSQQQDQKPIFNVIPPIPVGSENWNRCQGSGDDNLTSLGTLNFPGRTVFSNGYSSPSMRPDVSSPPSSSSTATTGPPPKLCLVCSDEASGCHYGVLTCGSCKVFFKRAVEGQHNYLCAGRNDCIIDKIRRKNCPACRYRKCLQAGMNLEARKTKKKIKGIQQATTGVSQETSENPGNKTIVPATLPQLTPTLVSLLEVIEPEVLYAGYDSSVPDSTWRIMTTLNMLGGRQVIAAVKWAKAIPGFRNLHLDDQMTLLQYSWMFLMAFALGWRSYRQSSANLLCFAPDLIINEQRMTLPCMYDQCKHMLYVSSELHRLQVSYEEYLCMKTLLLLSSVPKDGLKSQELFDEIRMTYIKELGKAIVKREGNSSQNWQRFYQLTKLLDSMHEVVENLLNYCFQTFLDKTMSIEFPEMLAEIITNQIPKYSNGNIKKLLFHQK
# Sequence of 3',5'-cyclic-AMP phosphodiesterase 4B (Homo sapiens) (Q07343 whole entry, looked up): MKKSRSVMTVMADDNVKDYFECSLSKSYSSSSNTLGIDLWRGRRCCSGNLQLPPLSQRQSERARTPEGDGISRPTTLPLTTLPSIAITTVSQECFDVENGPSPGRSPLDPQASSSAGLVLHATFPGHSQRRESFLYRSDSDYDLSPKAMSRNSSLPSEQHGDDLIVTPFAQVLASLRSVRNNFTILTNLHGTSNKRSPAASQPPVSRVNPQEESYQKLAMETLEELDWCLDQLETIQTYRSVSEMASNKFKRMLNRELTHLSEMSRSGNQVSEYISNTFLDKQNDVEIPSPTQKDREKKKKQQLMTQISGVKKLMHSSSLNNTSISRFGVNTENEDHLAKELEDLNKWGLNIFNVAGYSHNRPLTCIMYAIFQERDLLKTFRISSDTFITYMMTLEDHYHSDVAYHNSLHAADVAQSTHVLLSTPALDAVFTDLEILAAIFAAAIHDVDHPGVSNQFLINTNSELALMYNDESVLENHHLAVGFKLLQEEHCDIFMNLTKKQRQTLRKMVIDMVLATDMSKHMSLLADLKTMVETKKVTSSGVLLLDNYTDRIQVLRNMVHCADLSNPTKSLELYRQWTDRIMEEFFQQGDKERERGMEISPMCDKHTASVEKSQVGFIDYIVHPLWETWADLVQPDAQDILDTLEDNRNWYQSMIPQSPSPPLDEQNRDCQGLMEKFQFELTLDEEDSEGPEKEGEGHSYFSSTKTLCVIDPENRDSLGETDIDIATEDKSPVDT
# Sequence of Ubiquitin carboxyl-terminal hydrolase 1 (Homo sapiens) (O94782 whole entry, looked up): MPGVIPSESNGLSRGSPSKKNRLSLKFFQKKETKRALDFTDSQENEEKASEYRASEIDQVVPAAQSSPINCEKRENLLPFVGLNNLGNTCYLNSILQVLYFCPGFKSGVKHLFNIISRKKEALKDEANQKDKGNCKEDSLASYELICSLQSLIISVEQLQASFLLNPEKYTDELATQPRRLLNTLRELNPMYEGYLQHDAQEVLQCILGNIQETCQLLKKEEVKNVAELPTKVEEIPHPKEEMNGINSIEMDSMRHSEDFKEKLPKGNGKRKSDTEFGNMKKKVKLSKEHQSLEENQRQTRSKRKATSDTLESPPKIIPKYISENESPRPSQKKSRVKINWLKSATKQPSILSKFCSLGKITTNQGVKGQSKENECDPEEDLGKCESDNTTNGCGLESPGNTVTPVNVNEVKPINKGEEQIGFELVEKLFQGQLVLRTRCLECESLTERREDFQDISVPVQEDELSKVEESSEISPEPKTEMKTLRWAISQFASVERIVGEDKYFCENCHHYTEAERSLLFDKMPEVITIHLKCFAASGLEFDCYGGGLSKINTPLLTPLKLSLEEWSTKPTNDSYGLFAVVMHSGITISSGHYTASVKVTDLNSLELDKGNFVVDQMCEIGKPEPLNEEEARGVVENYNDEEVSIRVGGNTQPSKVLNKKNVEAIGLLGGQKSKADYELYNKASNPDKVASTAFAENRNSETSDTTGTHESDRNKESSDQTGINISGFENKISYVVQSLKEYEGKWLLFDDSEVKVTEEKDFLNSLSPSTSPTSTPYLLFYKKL
SMILES,Potency [1],Potency [2],"activity change, negative = inhibition [3]","activity, negative = inhibition [4]",Potency [5],Potency [6],Potency [7],Potency [8],Potency [9],"activity change, negative = inhibition [10]","max response [10, 17] [%]","max response [10, 18] [%]",Potency [11],Potency [12],Potency [13],Potency [14],"activity change, negative = inhibition [15]",Potency [16]
COc1cccc(Nc2ncc3nc(C)c(=O)n(-c4ccccc4)c3n2)c1,> 11.4 µM (inactive),5.01 µM (active),11.1% (inactive),-20.1% (inactive),> 9.22 µM (inactive),> 46 µM (inactive),inactive,inactive,inactive,-6.79% (inactive),-3.12,-13.9,10 µM (active),12.6 µM (active),1.58 µM (active),inactive,,
Cc1nc2cnc(N3CCN(C)CC3)nc2n(C[C@H]2CCCO2)c1=O,> 11.4 µM (inactive),,-3.95% (inactive),-13% (inactive),> 9.22 µM (inactive),> 46 µM (inactive),inactive,,,2.98% (inactive),2.4,4.31,inactive,inactive,inactive,inactive,-19.6% (inactive),
Clc1ccccc1-c1cncnc1NCCN1CCOCC1,> 11.4 µM (inactive),,,7.26% (inactive),> 46 µM (inactive),> 46 µM (inactive),inactive,inactive,,1.35% (inactive),18.6,20.3,inactive,inactive,inactive,inactive,,
COCCn1c(=O)c(-c2cccs2)nc2cnc(N3CCN(C)CC3)nc21,> 11.4 µM (inactive),15.8 µM (active),,12% (inactive),> 9.22 µM (inactive),> 46 µM (inactive),inactive,inactive,inactive,1.3% (inactive),18.6,19.9,inactive,inactive,inactive,inactive,,
CN(C)C(=O)c1ccc(-c2ccc3ncnc(NCc4cccs4)c3c2)cc1,> 11.4 µM (inactive),15.8 µM (active),17.3% (inactive),-7.67% (inactive),> 46 µM (inactive),> 46 µM (inactive),inactive,,inactive,6.27% (inactive),5.7,12.3,12.6 µM (active),7.08 µM (active),14.1 µM (active),inactive,-29.4% (inactive),
COCCn1c(=O)c(-c2ccc(Cl)cc2)nc2cnc(N3CCNCC3)nc21,> 11.4 µM (inactive),,,,> 9.22 µM (inactive),> 46 µM (inactive),inactive,inactive,,5.4% (inactive),20.2,21.3,inactive,inactive,inactive,inactive,,
COCCn1c(=O)c(-c2ccccc2)nc2cnc(N3CCN(C)CC3)nc21,> 11.4 µM (inactive),,7.66% (inactive),-8.44% (inactive),> 9.22 µM (inactive),> 46 µM (inactive),inactive,inactive,,3.96% (inactive),11.4,16.1,inactive,inactive,inactive,inactive,-12.6% (inactive),
COc1ccc(-c2nc3cnc(OC)nc3n(C[C@H]3CCCO3)c2=O)cc1,> 11.4 µM (inactive),,11.8% (inactive),-12.4% (inactive),> 9.22 µM (inactive),> 46 µM (inactive),inactive,,,0.324% (inactive),2.19,1.25,inactive,inactive,inactive,inactive,-17.7% (inactive),
Cc1nc2cnc(N3CCN(C)CC3)nc2n(C2CC2)c1=O,> 11.4 µM (inactive),,-3.47% (inactive),-9.11% (inactive),> 9.22 µM (inactive),> 46 µM (inactive),inactive,,,3.22% (inactive),14.4,16.3,inactive,inactive,inactive,inactive,-13.1% (inactive),
CN1CCN(c2ncc3nc(-c4cc(F)cc(F)c4)c(=O)n(CCC#N)c3n2)CC1,> 11.4 µM (inactive),15.8 µM (active),,,> 9.22 µM (inactive),> 46 µM (inactive),inactive,inactive,inactive,1.36% (inactive),25.2,26.1,inactive,inactive,inactive,inactive,,
CN1CCN(c2ncc3nc(-c4ccc(Cl)cc4)c(=O)n(Cc4ccc(F)cc4)c3n2)CC1,> 11.4 µM (inactive),31.6 µM (active),,,> 9.22 µM (inactive),> 46 µM (inactive),,inactive,15.8 µM (active),-1.37% (inactive),15.9,10.5,inactive,inactive,inactive,inactive,,inactive
Cn1c(=O)c(-c2ccc(F)cc2)nc2cnc(OCc3ccccc3)nc21,> 11.4 µM (inactive),,19.9% (inactive),-11.9% (inactive),> 9.22 µM (inactive),> 46 µM (inactive),inactive,inactive,,5.66% (inactive),7.28,10.2,inactive,inactive,inactive,inactive,14.6% (inactive),
